From PubChem
Calb FLC: C. albicans growth modulation with fluconazole; C. albicans CaCi-2 (fluconazole-resistant clinical isolate) + fluconazole, Alamar Blue growth, 48 h; growth inhibition, % (no concentration beside the values); 300,000 compounds, 0.57% hits; AID 1979;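 active = growth inhibition above about 58% in most replicates, limit read from the data, passing the limit was not always enough; inconclusive = exactly half the replicates above a set limit; inactive = most replicates below a set limit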;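 note: all wells also contain fluconazole at 8 µg/ml as a sub-toxic cotreatment; 0% = median of DMSO wells and 100% = median of geldanamycin control wells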
TNF necrop inh: TNF-alpha cell death inhibition in Jurkat FADD-/- cells | Jurkat FADD-/- TNF necroptosis rescue, ATP luminescence, 24 h; 0 = TNF only, 100 = no-TNF cells | activation (protection from cell death), % at 10 µM | 220,000 compounds, 0.068% hits | AID 463075;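 active = activation, meaning protection from cell death, of at least 50% relative to plate controls; inactive = activation below 50%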;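 note: necroptosis triggered by 40 ng/mL TNF-alpha added together with compound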
HIF activator: HIF pathway transcriptional activation | U2OS HRE-luciferase reporter, luminescence; normalized: DMSO 0%, desferrioxamine 100% | activation, % at 7.5 µM (by protocol) | 300,000 compounds, 0.32% hits | AID 1910;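 active = mean activation of at least 10% of the iron chelator positive control signal, with at least half of replicates also reaching 10%; inconclusive = mean and replicate majority disagree about reaching 10%; inactive = mean and most replicates under 10%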
zVAD death inh: blocks zVAD induced death of L929 cells | L929 zVAD necroptosis rescue, ATP luminescence, 24 h; with zVAD 60 µM | viability rescue, % at 10 µM | 220,000 compounds, 0.38% hits;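 active = activation, scaled between plate controls, above about 75%, limit read from the data; inactive = activation under that limit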;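 note: 0% = zVAD with DMSO and 100% = DMSO alone without zVAD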
* marks the source's active call; other numbers are inactive results; ? = inconclusive; . = no result given. Shown are actives, neighbours in structure and some others; about 1.1% of the full set was active somewhere.

SMILES | Calb FLC | TNF necrop inh | HIF activator | zVAD death inh
Cn1c(SCC(=O)Nc2ccccc2)nnc1-c1ccc(NC(=O)CCc2ccccc2)cc1 | -3 | 3 | 26* | 1
CSCCC(NC(=O)c1ccccc1Cl)C(=O)Nc1cccc(S(=O)(=O)N2CCCC2)c1 (centres undefined) | 3 | . | 0 | .
COc1cnc(-c2ccccn2)nc1N(C)c1ccccc1 | ? | . | 114* | .
CCCCC(=O)NNC(=S)NC(=O)c1ccc(C)cc1 | 101* | 2 | 0 | 0
Cc1cc(C)nc(Sc2ncnc(N)c2[N+](=O)[O-])n1 | 19 | 6 | 11* | 2
O=S(=O)(c1cccc2cccnc12)N1CCN(c2ccc(F)cc2)CC1 | 14 | 56* | 1 | 4
CCCCN(C)CCCNC(=O)C1(O)c2ccccc2NC(=O)N1c1ccc(Cl)cc1 (centres undefined) | -2 | . | 0 | .
CCCc1ccc(C(=O)NNc2cccc(C)c2)cc1 | 97* | -3 | . | 0
O=C(NNc1ccc(Cl)cc1)c1cccs1 | 82* | 1 | 0 | -1
CCOC(=O)c1c(C)[nH]c(C(=O)OCc2ccccc2F)c1C | 0 | . | 11* | .
COc1ccc(-n2cc(-c3ccc(C)cc3)[n+]3c2SCC3)cc1 | 107* | -4 | 0 | 0
Nc1ncc(Br)cc1S(=O)(=O)Nc1ccccc1F | -1 | . | -1 | .
N#C/C(=C(\O)Cc1ccccc1)c1nc2ccccc2[nH]1 | -4 | 2 | 0 | 0
CC(C)c1ccc(Nc2nc(NCc3ccco3)nc(N3CCOCC3)n2)cc1 | -6 | 2 | 0 | 87*
COc1ccc(C2C(C(=O)c3cccs3)=C(O)C(=O)N2c2nncs2)cc1 (centres undefined) | 116* | 1 | 1 | 1
Cc1ccc(N/N=C/c2cccnc2)cc1 | -12 | -1 | 1 | 0
Cc1c(C(=O)Oc2ccc(-c3cnc4ccccc4n3)cc2)cccc1[N+](=O)[O-] | 5 | 0 | -22 | 81*
CCOc1cccc(/C=N/NC(=O)c2ccc3c(c2)OCCO3)c1O | 1 | . | 12* | .
CCOc1ccc(CCNC(=O)COC(=O)Cn2nc(C)c([N+](=O)[O-])c2C)cc1OCC | -1 | . | 13* | .
Cc1c(C(=O)N(C)Cc2ccc(OC(F)F)cc2)oc2ccccc12 | 9 | . | 1 | .
COc1ccccc1NC(=O)Cn1ccn(-c2cccc3ccccc23)c(=O)c1=O | 0 | . | 0 | .
Cc1ccc2nc(-c3ccccc3)cn2c1 | -30 | -8 | -2 | 0
Cc1ccc(CNC(=O)C2CCC(=O)N(Cc3cccc(C(F)(F)F)c3)C2)o1 (centres undefined) | -6 | . | 0 | .
CC(/C=C/c1ccco1)=N\NC(=O)CNc1ccc2ccccc2c1 | 116* | 1 | 0 | 12
CNC(=O)c1cc(S(=O)(=O)N2CC(C)OC(C)C2)ccc1N1CCOCC1 (centres undefined) | -5 | . | 0 | .
SMILES | Calb FLC | TNF necrop inh | HIF activator | zVAD death inh
CC(C)CN(C(=O)CCC(=O)OCC(=O)N(C)c1ccccc1)c1c(N)n(CC(C)C)c(=O)[nH]c1=O | -1 | . | 0 | .
CCOc1ccc(NS(=O)(=O)c2ccc3c(c2)N(C(C)=O)CCS3)cc1 | 5 | . | 0 | .
CCN(CC)C(=O)c1ccc(Cn2cc([N+](=O)[O-])cn2)o1 | -14 | 1 | 0 | -1
O=C1C(Cl)=C(N2CCCC2)C(=O)N1c1ccccc1F | -2 | . | 1 | .
N=c1c2c(-c3ccccc3)c(-c3ccccc3)n(Cc3ccccc3)c2ncn1CCO | 97* | -8 | -2 | 0
Cc1ccc(NC(=O)NNC(=O)c2cc3ccccc3cc2O)cc1C | 81* | . | 0 | .
CCn1cc(/C=C/c2cc[n+](C)cc2)c2ccccc21 | 94* | . | -21 | .
Cn1c(SCC(=O)c2ccccc2)nnc1-c1ccco1 | 3 | 6 | 13* | 0
C/C(CCc1ccccc1)=N\NC(=S)NCCc1ccccc1 | 15 | . | 0 | .
CCc1ccc(NC(=O)CCN2C(=O)c3cccnc3C2=O)cc1 | 15 | 1 | 0 | 0
CCc1ccc(NC(=O)NNC(=O)c2cc3ccccc3cc2O)cc1 | ? | . | 0 | .
O=c1c2ccccc2nc(COc2ccccc2)n1/N=C/c1c[nH]c2ccccc12 | 31 | -4 | 0 | 5
COc1cc(OC)cc(-c2nnc(Nc3nc4c(F)cccc4s3)o2)c1 | 115* | -1 | 0 | 2
Cc1ccc(-n2nc3c(=O)n(CC(=O)NCc4ccccc4Cl)nc(C)c3c2C)cc1 | 2 | . | 0 | .
CCCS(=O)(=O)c1nnnn1-c1cccc(OC)c1 | 82* | -28 | -2 | 49
Cc1cc(-c2nnc3n2N=C(C(C)(C)C)CS3)n[nH]1 | . | -2 | . | 0
O=C(NCc1nnnn1-c1ccc(F)c(F)c1)c1ccc2c(c1)OCO2 | -9 | . | 0 | .
c1ccc(CSc2nnc(-c3cccs3)n2Cc2ccco2)cc1 | 121* | 0 | 0 | 0
COC(C(=O)Nc1cccc(F)c1)c1ccccc1 (centres undefined) | -4 | 79* | 0 | 23
NS(=O)(=O)c1cccc(NC(=O)COC(=O)C2CCCCC2)c1 | 0 | 2 | 0 | 26
O=C(NNc1cc(Cl)cc(Cl)c1)c1cccs1 | -33 | -1 | 0 | 1
COC(=O)C1=C(C)NC(=O)/C1=C\N(C)C | -7 | 0 | 0 | 0
Nc1nonc1-n1nnc(C(=O)N/N=C/c2cc(Br)ccc2O)c1CNc1ccccc1 | 88* | . | 7 | .
COc1ccc2[nH]c(C(=O)N/N=C/c3ccccc3OC)cc2c1 | 3 | . | ? | .
O=C1c2ccsc2SCCN1Cc1ccccc1 | -36 | 70* | 1 | 1
SMILES | Calb FLC | TNF necrop inh | HIF activator | zVAD death inh
NS(=O)(=O)c1cccc(NC(=S)NCc2ccc3c(c2)OCO3)c1 | 116* | 1 | . | 1
FC(F)(F)c1ccccc1NC(=S)N1CCCC1 | -16 | 0 | . | -1
COc1ccc(-c2nnc(NC(=O)c3cc(Cl)ccc3Cl)o2)cc1 | 83* | -1 | 0 | 1
Cc1ccc(OCCNC(=O)CCc2nc3sc4c(c3c(=O)[nH]2)CCCC4)cc1 | 7 | . | 45* | .
CCOc1ccccc1C1CC(=O)NC(SCC)=C1C#N (centres undefined) | -9 | -1 | 0 | 0
Nc1nc(CCl)nc(Nc2cccc3ccccc23)n1 | 5 | -32 | 0 | 0
COc1cc2c(cc1OC)C(C)N(C(=O)c1ccc(Cl)c(S(=O)(=O)N3CCCCC3)c1)CC2 (centres undefined) | . | . | 0 | .
CCOC(=O)c1c(NC(=O)CN2C(=O)NC3(CCC(C)CC3)C2=O)sc(C)c1-c1ccc(C)cc1 (centres undefined) | -3 | 0 | 39* | 5
NS(=O)(=O)c1ccc(NC2=CC(=O)C(=O)c3ccccc32)cc1 | 42 | . | -5 | .
CCC(=O)NC(c1ccc(C)cc1)c1cc([N+](=O)[O-])c2cccnc2c1O (centres undefined) | 110* | -7 | 3 | 2
